Measurements taken from PubChem BioAssay AID1159580 (chemical genetic matrix, 2015).
In all, about 5,500 compounds went through this assay and about 2,000 (36%) were called active. About 18% were inconclusive and are not listed. No stated cut-off is given here; in the data, active means normalized growth mostly below about 0.91 (no sharp cut-off); inconclusive means no clear call, values can overlap the other calls; inactive means mostly above about 0.92. The list shows a part of the results.

Assay: chemical genetic growth profiling, strain panel (AID 1159580);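 further: tested at 20 µM; growth read once vehicle control cultures reached saturation at 30 °C; 1 = growth at the plate median or of vehicle wells; lower values mean less growth of the strain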
Conditions: S. cerevisiae deletion strains, growth OD

Measured: normalized growth

C=C(C)[C@H]1CN[C@H](C(=O)O)[C@H]1CC(=O)O
inactive: locus YAL040C, strain CLN3, hits give low values 1.02 | locus YCL061C, strain MRC1 (second series), hits give low values 1 | locus YDR363W, strain ESC2, hits give low values 1.03 | locus YER002W, strain NOP16, hits give low values 1.01 | locus YMR307W, strain GAS1, hits give low values 1 | locus YNL128W, strain TEP1, hits give low values 1 | locus YNL175C, strain NOP13, hits give low values 1.02 | locus YNL197C, strain WHI3, hits give low values 1.02 | locus YNL224C, strain SQS1, hits give low values 1 | locus YOR083W, strain WHI5 (second series), hits give low values 1.03
